# From PubChem BioAssay AID1347419 (Sanford-Burnham Center for Chemical Genomics, 2020)
# About 820 (0.83%) of roughly 99,000 compounds were called active.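 How the source made its calls: active means Z-score of -3 or lower, scaled per plate to the spread of control and sample wells; inactive means z-score above -3.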 What follows is part of a selection rich in actives, with near analogues and random picks from the rest.
# Molecular target: Protein-tyrosine kinase 2-beta (Homo sapiens) (UniProt Q14289)
# Assay: antagonists of Pyk2 self-association, primary screen, Q293 cells, FERM NanoBiT luminescence, HTS (AID 1347419);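 further: the deposit names both 25 µM and 10 µM; negative z-score means lost luminescence so less FERM oligomerization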
# Set-up: dose or concentration left out as unconfirmed
# Conditions: active compounds read low
# Protein-tyrosine kinase 2-beta (Homo sapiens), sequence (Q14289 whole entry, looked up): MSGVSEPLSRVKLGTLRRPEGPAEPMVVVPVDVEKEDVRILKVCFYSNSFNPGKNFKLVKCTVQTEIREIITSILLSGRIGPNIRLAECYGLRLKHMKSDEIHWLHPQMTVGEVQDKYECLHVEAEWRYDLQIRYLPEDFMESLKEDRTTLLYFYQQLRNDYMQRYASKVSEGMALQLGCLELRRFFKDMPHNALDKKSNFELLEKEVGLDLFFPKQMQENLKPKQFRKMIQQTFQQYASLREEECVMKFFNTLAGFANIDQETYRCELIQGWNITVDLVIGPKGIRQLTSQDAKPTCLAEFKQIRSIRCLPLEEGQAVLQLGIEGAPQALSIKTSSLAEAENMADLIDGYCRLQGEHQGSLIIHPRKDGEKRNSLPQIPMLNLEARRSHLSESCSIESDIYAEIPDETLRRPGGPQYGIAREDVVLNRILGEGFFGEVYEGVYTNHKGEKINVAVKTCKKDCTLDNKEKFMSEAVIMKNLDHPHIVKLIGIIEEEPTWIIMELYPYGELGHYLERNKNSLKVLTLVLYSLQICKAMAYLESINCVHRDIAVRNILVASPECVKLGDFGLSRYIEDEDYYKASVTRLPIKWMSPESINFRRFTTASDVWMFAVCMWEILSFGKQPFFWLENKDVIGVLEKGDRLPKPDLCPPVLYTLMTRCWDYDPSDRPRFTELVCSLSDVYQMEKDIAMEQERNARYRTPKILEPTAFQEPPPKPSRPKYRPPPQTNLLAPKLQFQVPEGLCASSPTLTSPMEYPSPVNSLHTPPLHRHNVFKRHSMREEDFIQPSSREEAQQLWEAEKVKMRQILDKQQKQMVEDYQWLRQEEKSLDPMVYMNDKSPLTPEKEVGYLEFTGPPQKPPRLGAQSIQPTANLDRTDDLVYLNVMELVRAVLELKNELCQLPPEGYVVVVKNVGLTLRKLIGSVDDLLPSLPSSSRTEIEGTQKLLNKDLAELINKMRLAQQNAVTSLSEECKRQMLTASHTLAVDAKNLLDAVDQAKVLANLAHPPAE
row,SMILES,z-score
1,COc1ccc(C(c2nnnn2C2CCCCC2)N2CCN(c3ccccc3F)CC2)cc1 (configuration not stated),-2.56 (inactive)
2,Cc1cc(C)c(C2C3=C(Nc4c2c(C)nn4-c2ccccn2)c2ccccc2C3=O)c(C)c1 (configuration not stated),1.27 (inactive)
3,CCCOc1ccc(Cn2ccnc2)cc1[N+](=O)[O-],1.5 (inactive)
4,CC(C)NC(=O)C(=O)NCCCOC(C)C,0.05 (inactive)
5,Cc1ccc(C(=O)Cc2nnc(C)s2)cc1,0.12 (inactive)
6,Cc1ccc2c(CC(=O)NCc3cccs3)coc2c1,-0.4 (inactive)
7,Cc1ccc2nc(-c3cccnc3)c(NC3CCCC3)n2c1,0.15 (inactive)
8,O=C(Cn1cc(C(=O)c2cccs2)c2ccccc21)NCc1cccs1,-3.3 (active)
9,CCCC(C)C(=O)OCC(=O)Nc1c(Br)cc(C)cc1Br (configuration not stated),1.59 (inactive)
10,COC(=O)c1ccc(NC(=O)c2ccccc2NS(=O)(=O)c2ccccc2)cc1,-3.71 (active)
11,CCCN1C2=C(C(=O)CCC2)C(c2ccc(O)c(Br)c2)C2=C1CCCC2=O,-3.69 (active)
12,CCOC(=O)c1cc(-c2nnc(-c3cc(OC)c(OC)c(OC)c3)o2)c(C)nc1C,0.08 (inactive)
13,CCOc1ccc(NC(=O)CSc2nc3ccccc3c(=O)n2Cc2cccs2)cc1,0.79 (inactive)
14,c1ccc(-c2cc(-c3nnc4sc(-c5ccccn5)nn34)[nH]n2)cc1,-3.26 (active)
15,Cc1ccc(NC(=O)NC(=O)CSc2nnc(-c3ccc(OC(F)F)cc3)n2N)c(C)c1,-0.1 (inactive)
16,CCCCN(C)c1ccc([N+](=O)[O-])cc1,-0.3 (inactive)
17,CCc1ccc(Oc2coc3cc(OC(=O)c4cc5ccccc5oc4=O)ccc3c2=O)cc1,-2.06 (inactive)
18,CNC(=O)c1ccsc1NC(=O)c1ccc(S(=O)(=O)N2CCOCC2)cc1,-1 (inactive)
19,CC(=O)Nc1ccc(SCC(=O)Nc2ccccc2Oc2ccccc2)cc1,-1.74 (inactive)
20,COc1ccc(CC(=O)Nc2cc(S(=O)(=O)N3CCCCC3)ccc2N2CCN(C)CC2)cc1,0.23 (inactive)
21,S=C1Nc2cc(Cl)ccc2Sc2ccccc21,-0.5 (inactive)
22,COc1ccc(-c2nn(-c3ccccc3)cc2C(=O)Nc2nc(CC(C)=O)ns2)cc1,-3.37 (active)
23,COc1ccc(S(=O)(=O)N(C)CC(=O)Nc2ccc3c(c2)OCCO3)cc1OC,0.96 (inactive)
24,COc1ccc2[nH]c3ccc(OC)cc3c2c1,-0.72 (inactive)
25,CCn1c(C(C)NC(=O)c2ccc(C)cc2)n[nH]c1=S (configuration not stated),0.28 (inactive)
26,COc1ccc(-c2csc(NC(=O)CCCc3cccs3)n2)cc1,0.83 (inactive)
27,CCOC(=O)C1=C(C)NC(C)=C(C(=O)OCC)C1c1ccccn1,1.06 (inactive)
